# PubChem BioAssay AID504332 (National Center for Advancing Translational Sciences (NCATS), 2011)
# Screen size: about 350,000 compounds; about 31,000 (8.9%) were called active. Roughly 15% stayed inconclusive and do not appear here. This is one part of a sample in which actives are shown more often than they occur. Calls follow the shape of the dose curve; as a rule, active = well fitted inhibition curve with a large enough effect; inconclusive = small, poorly fitted or top-dose-only effect; inactive = no such curve, though single readings can be large or run the other way.
# Target: Histone-lysine N-methyltransferase EHMT2 (Homo sapiens) (UniProt Q96KQ7)
# Sequence (Q96KQ7 913-1193 limits assumed): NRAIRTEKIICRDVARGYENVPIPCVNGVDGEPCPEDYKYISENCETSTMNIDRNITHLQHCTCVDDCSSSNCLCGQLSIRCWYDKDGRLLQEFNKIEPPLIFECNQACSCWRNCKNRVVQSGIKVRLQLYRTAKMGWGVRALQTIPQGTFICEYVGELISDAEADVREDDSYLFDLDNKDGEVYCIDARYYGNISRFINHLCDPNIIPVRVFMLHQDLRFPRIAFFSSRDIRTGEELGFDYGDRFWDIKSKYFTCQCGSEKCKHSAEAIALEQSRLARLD
# Test: qHTS Assay for Inhibitors of Histone Lysine Methyltransferase G9a; also: nearly all actives have a fitted effect of over 75% in size
# Conditions: G9a H3K9 monomethylation, AlphaScreen, 2 h; series mostly up to 59 µM; activity, negative = inhibition: at the top concentration
# Summary of the method: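 Signal arises when biotinylated H3K9 peptide, once monomethylated, bridges streptavidin donor and antibody-captured acceptor beads. Enzyme at 20 nM was preincubated 15 min with test compounds; peptide 500 nM and SAM 20 uM then reacted for 2 h.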
# % is scaled to controls: 0 for no effect and ±100 for the full control effect; potency is read from the fitted curve at half-maximal effect.
Structure (SMILES),"activity, negative = inhibition",Potency
COc1ccc(C(=O)Oc2ccc(-c3nnco3)cc2)cc1S(=O)(=O)N1CCOCC1,,50.1 µM (active)
CC(OC(=O)CN1C(=O)c2ccccc2C1=O)C(=O)c1ccccc1 (stereo not given),12.8% [at 12.7 µM] (inactive),
O=C(O)c1cccc(S(=O)(=O)N2CC=C(c3ccccc3)CC2)c1,23% [at 12.7 µM] (inactive),
COc1ccc(CNC(=O)c2cc3c(-c4ccccc4F)nn(C)c3s2)c(OC)c1,3.86% (inactive),
O=C(NCc1cccnc1)C(=O)Nc1nc(-c2ccccc2)cs1,-6.58% (inactive),
O=S(=O)(NCC(c1ccccc1)N1CCc2ccccc21)c1ccccc1 (stereo not given),,15.8 µM (active)
CC(NC(=O)c1cc2c(=O)n3ccccc3nc2n(C(C)C)c1=N)c1ccccc1 (stereo not given),5.1% (inactive),
COc1ccc(-n2c(=O)c3ccccc3n(Cc3ccccc3Cl)c2=O)cc1,-1.02% (inactive),
CCN(CC)CCN(C(=O)c1cc(Cl)sc1Cl)c1nc2cc3c(cc2s1)OCO3,,50.1 µM (active)
COCCN1C(=O)C(=O)/C(=C(/O)c2ccc(S(=O)(=O)N3CCOCC3)cc2)C1c1ccc(O)c(OC)c1 (stereo not given),-19.1% [at 102 µM] (inactive),
O=c1[nH][nH]c(=O)c2cc(N3CCCC3)ccc12,-1.28% [at 102 µM] (inactive),
CCOC(=O)c1sc(=S)n2c1[nH]c(=O)c1ccc(C(=O)OC)cc12,,7.94 µM (active)
O=C(O)c1ccc(N/N=C/c2ccc3ncccc3c2)cc1,,10 µM (active)
COc1ccc2oc(C(=O)NCC(Cc3ccccc3)N(C)C)c(C)c2c1 (stereo not given),-3.8% [at 102 µM] (inactive),
COC1=C(N2CCOCC2)C(=O)c2ccccc2C1=O,,3.55 µM (active)
COc1ccccc1C(=O)OCc1cc(=O)n2nc(-c3cccs3)sc2n1,7.4% (inactive),
CCc1cc2c(cc3c(=O)n(CC(=O)N4CCN(c5cc(Cl)ccc5C)CC4)nc(CC)n32)s1,-1.08% (inactive),
O=C(Nc1ccc2c(c1)OCO2)c1ccc(N2C(=O)c3ccccc3C2=O)cc1,7.92% [at 102 µM] (inactive),
COC(=O)c1ccc(C(=O)OC)c(NC(=S)N2CCN(c3ccc(F)cc3)CC2)c1,,44.7 µM (active)
COc1cc(OC)cc(-c2c(-c3ccc(F)cc3)c3cc(-c4ccc5cc[nH]c5c4)ccc3n2C)c1,26.5% [at 2.33 µM] (inactive),
CCC1=Nc2cc(C(=O)NCCN3CCCC3)ccc2Sc2ccc(C)cc21,6.23% (inactive),
COc1ccc(NC(=O)CCN2CCCC2)c(OC)c1,-43.1% (inactive),
O=S(=O)(c1ccc(Br)cc1)c1nnn2c1nc(N1CCOCC1)c1sccc12,-3.15% (inactive),
O=C(CN1CCN(c2ccccc2O)CC1)NC(=O)NCc1ccccc1,-1.41% [at 12.7 µM] (inactive),

Structure (SMILES),"activity, negative = inhibition",Potency
CCCN(CCC)CCCNC(=O)Cn1cc2c(n1)-c1c(oc(C(=O)N3CCCC3)c1C)CC2,-27.7% (inactive),
CCOc1ccc(-c2nnc3ccc(SC)nn23)cc1,12.5% [at 102 µM] (inactive),
O=C(CSc1nc2ccccc2s1)Nc1ccc(C(=O)O)cc1,-6.27% (inactive),
O=C(Nc1ccc(F)cc1F)N1CCCN(CCOc2ccccc2)CC1,-4.35% [at 102 µM] (inactive),
CCOC(=O)c1ccc(N2C(=O)c3n[nH]c(-c4ccco4)c3C2c2ccc(O)cc2)cc1 (stereo not given),,17.8 µM (active)
COc1ccc(OC)c(CNC(=O)Cn2nc(C)c3c(C)n(-c4ccccc4)nc3c2=O)c1,0.0803% (inactive),
CCOc1ccc(CCNC(=O)COC(=O)c2ccc(F)c(S(=O)(=O)N3CCOCC3)c2)cc1OCC,-4.3% [at 0.501 µM] (inactive),
O=C(CN1CCN(c2ccc(F)cc2)CC1)Nc1cccc(C(F)(F)F)c1,,50.1 µM (active)
O=C(CSc1nnc(-c2cccnc2)n1CCc1ccccc1)NCc1ccccc1,16.6% (inactive),
COc1ccc(-c2nnc(SCC(=O)c3cccs3)o2)c(OC)c1,-1.85% [at 102 µM] (inactive),
COc1c(C)cccc1C(=O)Nc1cc(Cl)ccc1N1CCOCC1,-5.78% [at 12.7 µM] (inactive),
COc1ccc(-n2c(=O)c3c(c4cc(OC)ccc4n3C)n(Cc3cccc(C)c3)c2=O)cc1,2.9% (inactive),
CSCCC1NC2(C(=O)Nc3ccc(Cl)cc32)[C@@H]2C(=O)N(C3CCCC3)C(=O)[C@H]12 (stereo not given in full),,50.1 µM (active)
C=CCO/N=C/C1=C(O)C(C(=O)OC)C(C)(C)CC1=O (stereo not given),,15.8 µM (active)
CN(CC(=O)Nc1ccc(OC(F)(F)F)cc1)C(=O)C1CCC1,-37% [at 12.7 µM] (inactive),
O=C(NNC(=S)NC(=O)c1cn(-c2ccccc2)nc1-c1ccccc1)c1ccncc1,,25.1 µM (active)
O=C(Nc1ccccc1)N1CCN(Cc2ccccc2)CC1,,2 µM (active)
CN(C(=O)CSc1nnc(-c2ccc3c(c2)OCO3)o1)C1CCS(=O)(=O)C1 (stereo not given),23.8% [at 12.7 µM] (inactive),
Cc1ccc(CNC(=O)CC(NC(=O)c2ccccc2)c2ccccc2)cc1 (stereo not given),12.4% [at 12.7 µM] (inactive),
CN1CCCN(S(=O)(=O)c2ccc3c(c2)OCCO3)CC1,76.4% (inactive),
O=C(CCCCCn1c(=O)[nH]c2ccccc2c1=O)NCCc1c[nH]c2ccccc12,-11.9% [at 0.0925 µM] (inactive),
O=C(Nc1cccc2ccccc12)N1CCN(Cc2ccc3c(c2)OCO3)CC1,2.38% [at 12.7 µM] (inactive),
Cc1c(-c2ccccc2)cn2c1-c1ccc(C)n1CC2,,44.7 µM (active)
Cn1c2cc(B(O)O)sc2c2cnn(Cc3ccccc3F)c(=O)c21,0.244% [at 12.7 µM] (inactive),

Structure (SMILES),"activity, negative = inhibition",Potency
CC(OC(=O)/C=C/c1ccccc1)C(=O)NC1CCCCC1C (stereo not given),27.1% [at 12.7 µM] (inactive),
COc1ccc([C@@H]2[C@@H]3C(=O)N(C(C)(C)C)C(=O)[C@@H]3[C@]3(Cc4ccccc4)C(=O)N(c4cccc(Br)c4)C(=O)N23)cc1,-84.6% [at 2.33 µM] (inactive),
Cc1ccccc1CNC(=O)C(=O)NCC(c1cccs1)S(=O)(=O)c1cccs1 (stereo not given),4.09% (inactive),
CC(OC(=O)c1ccc2ccccc2n1)C(=O)c1ccccc1 (stereo not given),27.2% [at 102 µM] (inactive),
Cc1c(NC(=O)Nc2ccc(F)c(Cl)c2)c(=O)n(-c2ccccc2)n1C,9.59% (inactive),
COc1ccc(OC)c(-n2nnc3c(sc4nc(C)c(Br)c(C)c43)c2=O)c1,-25.7% (inactive),
Cc1ccc(CCNC(=O)c2ccc(CNS(=O)(=O)c3ccc(C)cc3)cc2)cc1,-2.1% (inactive),
CCCn1c(SCC(N)=O)nnc1C(C)C,13.7% [at 102 µM] (inactive),
CC(=O)NNC1=Nc2ccccc2N(C)C(C)C1 (stereo not given),,31.6 µM (active)
COc1ccc2[nH]cc(CCN3C(=O)c4ccc(C(=O)O)cc4C3=O)c2c1,8.52% [at 102 µM] (inactive),
COc1cc(C(=O)Nn2c(O)c(C3=c4ccccc4=NC3=O)sc2=S)ccc1O,,44.7 µM (active)
CCOc1ccc(NC(=O)CN(C)C(=O)c2c(C)noc2C)cc1OCC,2.91% [at 102 µM] (inactive),
COC(=O)c1ccccc1NC(=O)c1cncc(Br)c1,7.17% (inactive),
COc1ccccc1CNC(=O)CCCN1C(=O)NC2(CCCC2)C1=O,-40.6% [at 102 µM] (inactive),
CC(C)C(=O)Nc1cccc(C(=O)Nc2ccc3c(c2)OCO3)c1,-5.76% [at 102 µM] (inactive),
CC(=O)Nc1cccc(NC(=O)c2c(-c3ccccc3)noc2C)c1,10.1% [at 12.7 µM] (inactive),
O=C(CCC(=O)N1CCN(S(=O)(=O)c2ccccc2)CC1)NC1CCCc2ccccc21 (stereo not given),11.3% (inactive),
COc1ccc(CNC(=O)C2=Cc3cccc(OC)c3OC2)cc1OC,,inactive
O=C(Nc1ccccc1[N+](=O)[O-])C1C(c2ccccc2)=C1c1ccccc1,24.3% [at 0.501 µM] (inactive),
COC(=O)c1c(NC(=O)CCCOc2ccccc2)sc2c1CCC(C)C2 (stereo not given),45% (inactive),
COc1cccc(-c2cc(C(=O)Nc3ccc(C)cc3)[nH]n2)c1,-1.27% (inactive),
CCC(NC(=O)C1CCCC1)c1ccc(C)cc1 (stereo not given),32.5% [at 102 µM] (inactive),
Cc1nnc(N2CCCC(C(=O)NCCN(C)C)C2)c2nn(-c3ccccc3)c(C)c12 (stereo not given),-30.8% (inactive),
CC(=O)c1cccc(Nc2ccc3cc(S(=O)(=O)N4CCC(C)CC4)ccc3n2)c1,1.63% (inactive),

Structure (SMILES),"activity, negative = inhibition",Potency
Cc1ccc(CN(C)CC(=O)Nc2cccc([N+](=O)[O-])c2)o1,-40.5% [at 102 µM] (inactive),
CCOC(=O)c1c(-n2cnnn2)sc(C)c1C,,8.91 µM (active)
O=C(Nc1ccn(Cc2ccccc2)n1)c1cccc(F)c1,-8.84% [at 102 µM] (inactive),
CCn1c(=O)c2ccccc2n(CC(=O)N2CCCc3ccccc32)c1=O,-7.66% [at 0.501 µM] (inactive),
COc1cc2c(cc1OC)C(c1ccncc1)CC(=O)N2 (stereo not given),-34% [at 2.33 µM] (inactive),
CCOc1ccc(NC(=O)C(CC(C)C)N2Cc3ccccc3C2=O)cc1 (stereo not given),3.11% (inactive),
Cc1ccc2sc(NNC(=O)c3ccc4c(c3)OCCO4)nc2c1C,,10 µM (active)
O=C(CSc1nc2ccccc2nc1Cc1ccccc1)N1CCCCC1,2.23% (inactive),
CCc1ccc(NC(=O)NC(C)c2ccc3c(c2)OCO3)cc1 (stereo not given),11.5% [at 102 µM] (inactive),
CC(Oc1ccc(Br)cc1)C(=O)NCC(c1ccco1)N1CCCCC1 (stereo not given),-6.2% [at 102 µM] (inactive),
Cc1cccc(Nc2cc(C)nc(-n3nc(C)cc3C)n2)c1,7.07% (inactive),
CSc1nc(=O)c2c(n1C)NC(=O)CC2c1ccccc1OC(C)C (stereo not given),6.92% (inactive),
Cn1c(=O)c(=O)n(C)c2cc(NC(=O)c3ccccc3Br)ccc21,6.51% (inactive),
Cc1cc(NC(=O)CSc2nnc(Nc3ccccc3F)s2)no1,1.03% [at 102 µM] (inactive),
Cc1ccc(NS(=O)(=O)c2ccc(N/N=C/c3ccccc3OCC(=O)O)c([N+](=O)[O-])c2)c(C)c1,-115% (inactive),
Cc1cc(C)nc(N/N=C/c2ccc([N+](=O)[O-])o2)n1,-49.2% [at 102 µM] (inactive),
COc1ccc(-c2ccc(=O)n(CC(=O)Nc3ccc(Br)cc3F)n2)cc1,0.314% (inactive),
O=C1c2ccccc2C(=O)N1CCC#Cc1ccc2cc(C3(O)CCCCC3)oc(=O)c2c1,1.05% [at 0.501 µM] (inactive),
CN(C)S(=O)(=O)c1ccc(C(=O)N(Cc2cccnc2)c2nc3c(F)cc(F)cc3s2)cc1,-4.21% (inactive),
CN1C(C(=O)NCC2CC2)CC2Cn3c(nc4ccccc43)C21 (stereo not given),2.03% [at 2.33 µM] (inactive),
COc1ccc(C(=O)COC(=O)CCCC(=O)Nc2cc(C(F)(F)F)ccc2Cl)cc1,2.92% (inactive),
CCOC(CNC(=O)C(=O)NCC(c1ccco1)N1CCN(c2ccc(OC)cc2)CC1)OCC (stereo not given),,79.4 µM (active)
Nc1ncnc2c1c(I)cn2[C@@H]1C[C@H](N)[C@@H](O)[C@H]1O,,6.7 µM (active)
